rTrxR1 inhibitor – blocks rat thioredoxin reductase 1; 1% of 390,000 active; AID 588453; Potency, µM (top dose mostly 114 µM), inactives show at the highest dose activity change, negative = inhibition, hits mostly inhibitors; O89049; recombinant rTrxR1, NADPH fluorescence consumption, selenite substrate; also: nearly all actives have a fitted effect of over 65% in size
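Rat TrxR1 (90 nM in the dispensed reagent) was pre-reduced with 400 uM NADPH for 5 min at room temperature, then incubated with compound for 15 min. After 400 uM selenite was added, NADPH fluorescence (Ex 340/Em 450 nm) was followed for 8 min.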
RGS4 inh – blocks human RGS4-accelerated GTP hydrolysis; Transcreener GDP fluorescence polarization, RGS4-accelerated GTP hydrolysis; 0.039% of 390,000 active; AID 504845; Potency, µM (series often up to 114 µM), without a hit: at the highest dose activity change, negative = inhibition, actives largely listed as inhibitors; P49798; also: nearly all actives have a fitted effect of over 75% in size
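MLSMR compounds (23 nl, pin-transferred) preincubated 10 min at room temperature with a 500nM (2x) first reagent, then RGS4 at 900nM (2x) plus Transcreener GDP mix added; fluorescence polarization (620/688 nm) read before and after 90 min at 30 °C.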
GALK inhibitor – blocks human galactokinase activity | Purified GALK, Kinase-Glo residual ATP luminescence | Potency, µM (series often up to 57.5 µM), for inactives: at the highest dose activity change, negative = inhibition, hits mostly inhibitors | 0.007% of 270,000 active
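Quantitative HTS: GALK 5 nM, ATP 35 uM, galactose 100 uM, 1 h room temperature, then luciferase-based ATP detection.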
USP2a block – USP2a (human) protease inhibition. O75604. Potency, µM (series often up to 38.3 µM), without a hit: at the highest dose activity change, negative = inhibition, usual class: inhibitors. USP2 core, Ub-CHOP2 coupled fluorogenic reporter, 485/531. 0.01% of 330,000 active;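 also: plate controls were DMSO wells for no effect and full inhibition by NEM control for full effect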
Target sequence (O75604 whole entry, looked up): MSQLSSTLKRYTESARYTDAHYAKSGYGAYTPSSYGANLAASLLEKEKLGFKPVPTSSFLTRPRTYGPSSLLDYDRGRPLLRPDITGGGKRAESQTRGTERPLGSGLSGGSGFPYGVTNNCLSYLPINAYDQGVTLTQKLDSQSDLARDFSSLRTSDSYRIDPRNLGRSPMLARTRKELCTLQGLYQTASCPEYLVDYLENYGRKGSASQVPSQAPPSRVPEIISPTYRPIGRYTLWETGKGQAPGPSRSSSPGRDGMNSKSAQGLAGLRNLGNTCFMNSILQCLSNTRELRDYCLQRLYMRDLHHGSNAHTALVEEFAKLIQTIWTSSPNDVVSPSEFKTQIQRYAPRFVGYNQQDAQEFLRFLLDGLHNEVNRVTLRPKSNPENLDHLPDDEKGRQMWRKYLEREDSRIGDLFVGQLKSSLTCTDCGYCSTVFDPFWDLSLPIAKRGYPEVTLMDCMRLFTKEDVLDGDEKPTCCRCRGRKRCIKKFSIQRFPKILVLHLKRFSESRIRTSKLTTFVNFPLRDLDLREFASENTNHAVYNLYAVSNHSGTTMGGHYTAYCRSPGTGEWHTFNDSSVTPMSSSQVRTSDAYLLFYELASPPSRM
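Cell-free coupled assay: 10nM USP2 core preincubated 30min RT with compound in Tris-HCl pH 8.0/CaCl2/CHAPS buffer, then 25nM Ub-CHOP2 and 25nM reporter substrate; fluorescence (Ex 485/Em 531) read after 60min RT, normalized to NEM inhibition, concentration-response curves fitted.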
TrxR1 substrate – substrates of rat thioredoxin reductase 1 | O89049 | Potency, µM (highest dose often 114 µM), inactives show at the highest dose activity change, negative = substrate turnover | purified TrxR1 substrate turnover, NADPH consumption readout | 0.01% of 390,000 active; also: nearly all actives have a fitted effect of over 50% in size
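Rat TrxR1, dispensed at 90 nM, was prereduced with 400 uM NADPH (final) for 5 min at ~22 deg C, then incubated with compound 15 min before 400 uM selenite. A first-read NADPH fluorescence drop versus no-compound background flagged substrates.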
Eya2 phos inh – blocks the phosphatase activity of human Eya2. AID 488837. O00167. Potency, µM (top dose mostly 76.9 µM), for inactives: at the top dose activity, negative = inhibition, actives largely listed as inhibitors. recombinant Eya2, OMFP fluorescence dephosphorylation (OMFP is methylfluorescein phosphate). 0.006% of 330,000 active
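Eya2 (0.2 uM) preincubated 10 min at ambient with compound, then OMFP substrate added at 50 uM; 10 min reaction in 50 mM HEPES pH 7.5, 50 mM NaCl, 5 uM MgCl2, 0.05% BSA, 1 mM DTT. Fluorescence read at Ex 485/Em 525 nm.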
* marks the source's active call; other numbers are inactive results; ! = a repeat was not active; [ ] = remark or other dose. Rows were chosen to be rich in hits. Some 1% of all compounds tested hit in one or more screens of this group. Calls follow the shape of the dose curve; as a rule, active = well fitted curve in the direction sought with a large enough effect; inconclusive = small, poorly fitted or top-dose-only effect, or another doubt; inactive = no such curve, though single readings can be large; an effect the other way counts as inactive or inconclusive. Unless noted, % is scaled to controls: 0 for no effect and ±100 for the full control effect; potency is read from the fitted curve at half-maximal effect.

For Cc1ccc(N(CC(O)COCc2ccco2)S(=O)(=O)c2ccc(C)cc2)cc1 (stereo not drawn) the results were rTrxR1 inhibitor 7.08µM*, RGS4 inh inconclusive, GALK inhibitor -4.2%, USP2a block -0.1%, TrxR1 substrate 4.5% and Eya2 phos inh -12.0%.
COC(=O)/C=C/c1ccc2c(c1)S(=O)(=O)N(C1CCCC1)[C@H]2CC(=O)OC was read as rTrxR1 inhibitor 24.8% and TrxR1 substrate -3.4%.
For CCCS(=O)(=O)c1ncc(Cl)c(C(=O)Nc2sc3c(c2C(=O)NCC)CCCC3)n1 the results were rTrxR1 inhibitor inconclusive and TrxR1 substrate 1.8%.
For COc1cc(/C=C2\C(=O)ON=C2c2ccccc2)cc(OC)c1OC the results were rTrxR1 inhibitor 17.8µM*, RGS4 inh inconclusive, GALK inhibitor -1.0%, USP2a block -0.8%, TrxR1 substrate 5.2% and Eya2 phos inh 3.3%.
For COc1ccc(/C=C2\C(=O)ON=C2c2ccccc2)cc1OC the results were rTrxR1 inhibitor 31.6µM*, RGS4 inh inconclusive, GALK inhibitor -5.0%, USP2a block 0.5%, TrxR1 substrate 10.6% and Eya2 phos inh -7.9%.
`c1ccc(-c2onc(-c3ccco3)c2-c2ccc3[nH]ccc3c2)cc1` gave rTrxR1 inhibitor 28.2µM*!, RGS4 inh -42.5%, USP2a block 3.5%, TrxR1 substrate 12.2%[57.1 µM] and Eya2 phos inh -13.8%.
For Cc1ccc(S(=O)(=O)/N=C(/NC(=S)Nc2ccccc2)c2ccccc2)cc1 the results were rTrxR1 inhibitor 8.91µM*, RGS4 inh -26.9%, GALK inhibitor -2.5%, USP2a block -1.2%, TrxR1 substrate 0.6% and Eya2 phos inh 0.4%.
`Cc1cc(CNCCN(C)C)c(C)n1-c1cc(S(=O)(=O)N2CCOCC2)ccc1N1CCCC1` gave rTrxR1 inhibitor 89.1µM*, RGS4 inh -35.5% and TrxR1 substrate 27.5%.
C=C1C=C(C(F)F)n2ncc(C(=O)N3CCc4ccccc4C3)c2N1 was read as rTrxR1 inhibitor 6.2% and TrxR1 substrate 6.8%.
`Cc1ccc(-n2c(CCC(=O)O)ccc2-c2cccs2)cc1Cl` gave rTrxR1 inhibitor 50.1µM*, RGS4 inh inconclusive and TrxR1 substrate 3.5%.
O=c1c(C(c2nnnn2C2CCCCC2)N2CCCCC2)coc2ccc(Cl)cc12 (stereo not drawn) was read as rTrxR1 inhibitor 28.2µM*, RGS4 inh 10.6%, GALK inhibitor 1.5%, USP2a block 5.4%, TrxR1 substrate 2.1% and Eya2 phos inh 5.5%.
For CN(C)c1ccc(N=Cc2ccncc2)cc1 the results were rTrxR1 inhibitor inconclusive and TrxR1 substrate 4.5%[0.0914 µM].
For O=[N+]([O-])c1ccc(/C=N/NC(=S)Nc2ccccc2)o1 the results were rTrxR1 inhibitor 17.8µM*, RGS4 inh -11.4%, GALK inhibitor -0.1%, USP2a block -0.3%, TrxR1 substrate -14.2% and Eya2 phos inh 1.5%.
Screening O=C(Nc1cc(OC(=O)C(F)(F)F)c2nonc2c1OC(=O)C(F)(F)F)C(F)(F)F returned rTrxR1 inhibitor inconclusive, RGS4 inh 14.8% and TrxR1 substrate -18.5%.
Screening Cn1c(=O)c2c(nc(OC/C=C/c3ccccc3)n2C)n(C)c1=O returned rTrxR1 inhibitor 44.7µM*, RGS4 inh -9.7% and TrxR1 substrate 8.3%.
Screening CN1C(=O)C(O)(CC(=O)/C=C/c2ccco2)c2ccccc21 (stereo not drawn) returned rTrxR1 inhibitor -15.2%[57.1 µM], RGS4 inh -28.9%, GALK inhibitor 2.5%, USP2a block 4.6%, TrxR1 substrate -4.2%[57.1 µM] and Eya2 phos inh -3.1%.
Screening Cc1ccc(N2C(=O)C3C4C=CC(CNC(=S)Nc5ccc(Cl)cc5)(O4)C3C2=O)cc1 (stereo not drawn) returned rTrxR1 inhibitor 28.2µM*, RGS4 inh inconclusive, GALK inhibitor 0.7%, USP2a block 2.1%, TrxR1 substrate -1.7% and Eya2 phos inh -3.4%.
For O=C(COC(=O)c1cc(S(=O)(=O)N2CCOCC2)ccc1F)Nc1cc([N+](=O)[O-])ccc1F the results were rTrxR1 inhibitor 6.5%, RGS4 inh -13.7%, USP2a block 2.5%, TrxR1 substrate 0.4% and Eya2 phos inh 0.0%.
`CC(C)CNC(=O)C1Nc2ccccc2C2C=CCC12` (stereo not drawn) gave rTrxR1 inhibitor 10µM*, RGS4 inh -25.7% and TrxR1 substrate 9.2%[57.1 µM].
Screening O=S(=O)(NCc1ccccc1)c1ccc(S(=O)(=O)NCC2CCCO2)cc1 (stereo not drawn) returned rTrxR1 inhibitor 1.41µM*, RGS4 inh -10.6%, GALK inhibitor -0.8%, USP2a block 0.1%, TrxR1 substrate -5.3%[57.1 µM] and Eya2 phos inh 10.4%.
COc1ccc(-c2nc(S(=O)(=O)c3ccccc3)c(N3CCC(C)CC3)o2)cc1 was read as rTrxR1 inhibitor 10.4%, RGS4 inh 16.2% and TrxR1 substrate -1.7%.
COCC(=O)Nc1nc2n(n1)C(c1ccc(Cl)cc1)CC(c1ccc(OC)cc1)N2 (stereo not drawn) was read as rTrxR1 inhibitor 17.8µM*, RGS4 inh -45.4%, GALK inhibitor 0.8%, USP2a block 2.1%, TrxR1 substrate 27.5%[57.1 µM] and Eya2 phos inh 8.3%.
`O=C(Nc1nccs1)[C@@H]1CC=C[C@@H]2CCN(C3CC3)C(=O)[C@@H]21` gave rTrxR1 inhibitor 7.1% and TrxR1 substrate -5.9%.
COc1ccc(C(C)=O)cc1CSc1nc2cc(C(=O)O)ccc2c(=O)n1Cc1ccccc1 was read as rTrxR1 inhibitor 28.2µM*, RGS4 inh inconclusive, GALK inhibitor 0.5%, USP2a block 3.7%, TrxR1 substrate -2.7% and Eya2 phos inh 4.1%.
O=C(/C=C/c1ccco1)NCCc1ccc(F)cc1 was read as rTrxR1 inhibitor 44.7µM*, RGS4 inh -52.2%, GALK inhibitor -1.0%, USP2a block 0.0%, TrxR1 substrate 4.4% and Eya2 phos inh -2.1%.
`CCCS(=O)(=O)c1c(S(=O)(=O)CCC)c2cc(CC)ccn2c1C(=O)OC` gave rTrxR1 inhibitor -11.3%, RGS4 inh -1.1%, GALK inhibitor -1.1%, USP2a block -1.4%, TrxR1 substrate 17.2% and Eya2 phos inh -2.4%.
For CC(C)Oc1ccc(-c2nc(-c3cccnc3)no2)cc1 the results were rTrxR1 inhibitor 13.2% and TrxR1 substrate 9.9%[0.0914 µM].
COC(=O)c1c(N2C(=O)CC(Sc3ccccc3C(=O)O)C2=O)sc2c1CCCC2 (stereo not drawn) was read as rTrxR1 inhibitor 79.4µM*, RGS4 inh -21.5%, GALK inhibitor 6.0%, USP2a block -0.8%, TrxR1 substrate 3.3% and Eya2 phos inh 13.9%.
For CCCCNC(=O)c1sc2ncnc(N3CCc4ccccc4C3)c2c1C the results were rTrxR1 inhibitor 2.82µM*, RGS4 inh -21.3%, GALK inhibitor -2.4%, USP2a block 0.5%, TrxR1 substrate 25.1% and Eya2 phos inh -11.5%.
Cc1cc(I)ccc1Nc1nc(NCCN2CCOCC2)nc(N2CCOCC2)n1 was read as rTrxR1 inhibitor inconclusive and TrxR1 substrate -14.5%.
Screening CN1CCN(C(c2ccc(Cl)cc2)c2cc(Cl)c3cccnc3c2O)CC1 (stereo not drawn) returned rTrxR1 inhibitor 6.31µM*, RGS4 inh inconclusive, GALK inhibitor 0.8%, USP2a block -12.0%, TrxR1 substrate 2.5% and Eya2 phos inh -1.1%.
Screening Nc1ccc(/C=C/c2ccnc3ccccc23)cc1 returned rTrxR1 inhibitor 23.2% and TrxR1 substrate 9.8%[0.0914 µM].

Screens from PubChem.
